Hits are enriched below; roughly 3.5% of the tested compounds scored in any of these assays.
mHTT CaM bind – mutant huntingtin-calmodulin interaction inhibitors – biochemical, AlphaScreen, primary screen. P42858. AlphaScreen His-mHTT/GST-CaM binding, luminescence. inhibition, % at 15 µM. 190,000 compounds, 3.6% hits. AID 1671202, 2021;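 note: 0% = both proteins with DMSO and 100% = one protein alone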
Pf apPOL inh – Pf-apPOL inhibitors, biochemical, fluorescence; inhibition, % at 10 µM; Recombinant Pf-apPOL, molecular beacon fluorescence, 1.5 h; 210,000 compounds, 0.25% hits; AID 1794808, 2022
* = called active by the depositor; / = not tested or not shown. Cut-off read from the data, not from the text of the source: active = inhibition above about 50%; inactive = the rest.

SMILES	mHTT CaM bind	Pf apPOL inh
COc1cccc(C(=O)C=C2NC(=O)CS2)c1	/	-7
COc1cccc(C=C2Oc3c(ccc4c3CN(Cc3ccncc3)CO4)C2=O)c1	39	-30
COc1ccc(/C=C2/C(=O)N(c3ccc(Cl)c(Cl)c3)N=C2C)cc1OC	19	-2
O=S1(=O)N=C(Nc2ccccc2O)c2ccccc21	0	-5
O=C(CSc1cc(N2CCCCC2)ncn1)Nc1cccc(C(F)(F)F)c1	-10	2
CCSc1nnc(NC(=O)CSc2nccn2-c2ccc(OC)cc2OC)s1	6	-8
Cc1cccc(CNC(=O)c2nn(C)c3c2CN(C(=O)c2cccc(F)c2)CC3)c1	71*	-6
COC(=O)c1ccc(NS(=O)(=O)c2ccc3[nH]c4c(c3c2)CCCC4)cc1	38	1
O=C(Cc1c(C(=O)O)[nH]c2ccc(Cl)cc12)NC1CC1	-2	-12
CC1=C(C(=O)Nc2cccc(C(F)(F)F)c2)C(c2ccccc2)C2=C(CCCC2=O)N1 (stereo not given)	36	-2
Cc1oc(C2CCN(C(=O)c3ccc(F)cc3Cl)CC2)nc1C(=O)N1CCCCC1	5	3
Cc1cc(NC(=O)C(=O)NCCC2=CCCCC2)ccc1Br	-4	-4
Cc1ccc(N=Cc2cc(Cl)cc([N+](=O)[O-])c2O)cc1	6	11
Cc1cccc(N2COc3cc4c(cc3C2)OCO4)c1	59*	-2
CCOCC(=O)N1CCCC(c2ccnc(Nc3cccc(F)c3)n2)C1 (stereo not given)	62*	-4
COc1ccc(OC)c(C2CC(c3ccc(Br)cc3)Nc3nnnn32)c1 (stereo not given)	58*	-7
O=S(=O)(NC(c1ccccc1)C(Cl)Cl)C(F)(F)F (stereo not given)	0	-10
COC(=O)c1c(NC(=O)C(C)C)sc(C)c1-c1ccccc1	-34	-8
CC1(C)Nc2sc3c(c2-c2nnnn21)CCCC3	56*	/
COc1ccc(C2CC(c3ccc(Br)cc3)Nc3ncnn32)c(OC)c1OC (stereo not given)	57*	0
COc1cc(/C=C2/SC(c3ccc(C)cc3)=NC2=O)cc(OC)c1O	42	5
O=C(Nc1ccc(N2CCCCC2)nc1)c1ccccc1F	21	-1
Cc1ccc([N+](=O)[O-])c2c3c([nH]c12)C(=O)CCC3	12	83*
O=C(O)c1cccc2c1NC(c1ccc([N+](=O)[O-])cc1)C1CC=CC21 (stereo not given)	66*	-5
Cc1nc2c(C(=O)NCCc3ccccc3)c[nH]n2c(=O)c1Cc1ccc(Cl)cc1	68*	-5
SMILES	mHTT CaM bind	Pf apPOL inh
COc1ccc(-n2c(C)cc(/C=C/[N+](=O)[O-])c2C)cc1Cl	75*	-2
Oc1c(C=NC2CCCCC2)[nH]c2ccc(Br)c(Cl)c12	76*	9
Cc1ccc(S(=O)(=O)N=C2C=C(Nc3cccc(C(=O)O)c3)C(=O)c3ccccc32)c(C)c1	86*	47
COc1ccc(Cl)cc1CN1CCN(c2ccc(N3C(=O)CC(C)C3=O)cc2[N+](=O)[O-])CC1 (stereo not given)	73*	-17
Cc1ccccc1N(CC(=O)NCc1ccco1)S(C)(=O)=O	2	65*
Cc1ccc(F)cc1N1C=C(C#N)S(=O)(=O)c2ccccc21	-2	1
CC(=O)c1c(C(C)=O)c(C)n(-c2ccc(N)cc2)c1C	20	-3
Cc1ccc(C)c(NC(=O)COc2cc(C)nc(N3CCCC3)n2)c1	-6	-2
Cc1cccc(-n2ncc3c(N4CCOCC4)ncnc32)c1	1	0
COC(=O)c1ccc(NC(=O)Cc2csc(NC(=O)Nc3ccccc3OC)n2)cc1	25	5
S=C(NCCc1ccccc1)N1CCOCC1	/	-11
COc1ccc(C2C3=C(CCCC3=O)Nc3nc(-c4ccccc4)nn32)cc1OC (stereo not given)	76*	0
O=C(NCc1ccc(N2CCCC2)nc1)c1ccc(Cl)s1	-2	1
CC(=O)Oc1ccc2c(=O)c(Oc3ccc([N+](=O)[O-])cc3)c(C)oc2c1	9	-5
Cc1ccc(C2=NN3C(C2)c2ccccc2OC32CCCCC2)o1 (stereo not given)	53*	-6
Cn1ncc(N2CCCC(C(=O)N3CCN(c4ccccn4)CC3)C2)cc1=O (stereo not given)	0	-3
CCNC(=O)c1cnn(C(C)(C)C)c1C(C)C	-3	0
COc1ccc2c(c1)NC1(CCN(C(=O)COc3cccc(C)c3)CC1)c1cccn1-2	85*	-9
Cc1sc2cc(C(=O)N3CCC(C)CC3)[nH]c2c1CN1CCOCC1	69*	-7
COc1cccc(C2CC(c3ccccc3Cl)n3nc(N)nc3N2)c1 (stereo not given)	15	-1
O=C1Nc2ccc(F)cc2/C1=C\c1c(Cl)cccc1Cl	100*	-3
Cc1nn(-c2ccc(C(=O)N3CCN(c4ccccc4)CC3)cc2)c2c1C(=O)CC(C)(C)C2	12	2
CC(C)(C)c1ccc(OCC(O)CN2CCN(CCO)CC2)cc1 (stereo not given)	0	0
O=C(NCc1ccccc1)C1CCN(C2CCN(C(=O)C(Cl)Cl)CC2)CC1	1	9
Cc1ccc([N+](=O)[O-])cc1S(=O)(=O)NC(CC(=O)O)c1ccc(F)cc1 (stereo not given)	3	-8
SMILES	mHTT CaM bind	Pf apPOL inh
O=C(CCC1CCCN(C(=O)Nc2ccc(F)cc2)C1)N1CCCC1 (stereo not given)	27	-3
COc1cccc(-c2cn3ccn(-c4ccc(F)c(Cl)c4)c(=O)c3n2)c1	-5	-2
COc1cc2c(cc1OC)/C(=C/c1cc(OC)c(OC)c(OC)c1)C(=O)N2	50	/
CCCN(C)Cc1nc2nc(C)cc(N3CCCCCC3)n2n1	19	-7
Cc1ccc(-n2cc(C(=O)NC3CC3)nn2)cc1C	-5	-1
Cc1cccc(CNC(=O)c2nn(C)c3c2CN(C(=O)c2ccco2)CC3)c1	72*	2
Cc1ccc(N=Cc2cc(Br)cc(Cl)c2O)c(N)c1	61*	4
COc1ccccc1-c1ccc(C=CC(=O)c2ccco2)o1	58*	-9
CCN(CC)C(=O)CC(c1cc(OC)c(OC)c(OC)c1)c1c(OC)cc(OC)c2ccc(=O)oc12 (stereo not given)	26	-3
COc1ccc(S(=O)(=O)NCCCCCC(=O)N2CCC3(CC2)OCCO3)cc1	-2	-1
O=C1C(=O)N(Cc2ccc(Cl)c(Cl)c2)c2ccccc21	93*	-3
Cn1cccc1C(=O)N1CCCC(c2cc(-c3ccccc3)n[nH]2)C1 (stereo not given)	28	-1
Cn1c(N2CCC(C(=O)NCc3ccco3)CC2)cc(=O)n(C)c1=O	49	-5
COc1ccc(Nc2ncc3c(n2)CCN(Cc2ccc(N(C)C)cc2)C3)c(OC)c1	36	-7
CCCC12CN3CC(C)(CN(C1)C3c1ccc(C(C)C)cc1)C2=O (stereo not given)	-5	6
CCOc1cc(/C=C2/SC(=Nc3ccccc3)NC2=O)ccc1O	45	-14
O=C(c1ccc(N2CCNC(c3ccccc3)C2)nc1)N1CCc2ccccc2C1 (stereo not given)	71*	-6
O=C(Nc1cccc(F)c1)C1CCc2nc(N3CCN(C(=O)C4CCC4)CC3)sc2C1 (stereo not given)	5	1
COc1ccc(N2C(=O)C3CCCN3C2c2ccccc2OC)cc1 (stereo not given)	-7	22
CC1=NN(c2cccc(Cl)c2)C(=O)/C1=C/c1ccc(-c2cc([N+](=O)[O-])ccc2O)o1	92*	-3
